From PubChem BioAssay (EPA / NIEHS)
Inconclusive results are not listed. Active and inactive are the calls of the source. The calls were made as follows, unless noted: active = hit-call score of the fitted dose curve at least 0.9, where 1 is the maximum; inconclusive = response in the unintended direction; inactive = score below 0.9.

Columns and labels:
[1] = ATG_TCF_b_cat_CIS: Attagene CIS-FACTORIAL HepG2 Assay for human T-Cell-Factor with beta-catenin (TCF/b-cat) (AID 2282965; active = hit-call score of the fitted dose curve at least 0.9, where 1 is the maximum; inactive = score below 0.9); settings: HepG2 TCF/beta-catenin cis-reporter transcription, actives raise or lower the signal
Summary of the method: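 Endogenous TCF/LEF activity read as reporter transcript level via RT-PCR and capillary electrophoresis fluorescence in transfected HepG2, 24 h exposure; gain or loss of signal fitted against DMSO controls.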

[2] = ATG_TAL_CIS: Attagene CIS-FACTORIAL HepG2 Assay for human TAL Basal Promoter (AID 2282966; active = hit-call score of the fitted dose curve at least 0.9, where 1 is the maximum; inactive = score below 0.9;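 also: background control endpoint measuring basal TAL promoter reporter mRNA not a specific factor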); settings: HepG2 Attagene cis-factorial TAL promoter reporter; actives raise or lower the signal
Summary of the method: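 Readout: reporter mRNA, fluorescence by CE. System: HepG2, transient multi-reporter transfection, endogenous TF activity. Exposure: 24 h. Analysis: bidirectional, DMSO-normalized; background control.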

[3] = ATG_TGFb_CIS: Attagene CIS-FACTORIAL HepG2 Assay for human Transforming Growth Factor (TGF) (AID 2282967; active = hit-call score of the fitted dose curve at least 0.9, where 1 is the maximum; inactive = score below 0.9); settings: HepG2 Attagene CIS TGFb reporter, mRNA transcription; actives raise or lower the signal
Summary of the method: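 HepG2 cells transiently transfected with cis-promoter-driven multiplexed reporter units; 24 h compound exposure. Reporter mRNA measured by RT-PCR, 6-FAM labeling, HpaI digestion and capillary electrophoresis; bidirectional fit versus DMSO baseline.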

[4] = ATG_VDRE_CIS: Attagene CIS-FACTORIAL HepG2 Assay for human Vitamin D Receptor Element (VDRE) (AID 2282968; active = hit-call score of the fitted dose curve at least 0.9, where 1 is the maximum; inactive = score below 0.9); settings: HepG2 VDRE cis-reporter transcription, actives raise or lower the signal
Summary of the method: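 Reporter mRNA induction, quantified by capillary electrophoresis of fluorescently labelled RT-PCR products, was read 24 h after dosing HepG2 cells carrying transiently transfected cis-regulated reporter units; gain or loss relative to DMSO.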

[5] = target: Nuclear receptor subfamily 1 group I member 3 (Homo sapiens) (UniProt Q14994); experiment: ATG_CAR_TRANS: Attagene TRANS-FACTORIAL HepG2 Assay for human Constitutive Androstane Receptor (CAR) (AID 2282969); settings: HepG2 Attagene TRANS-FACTORIAL CAR reporter;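 also: activators raise reporter mRNA above DMSO so AC50 marks induction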
Nuclear receptor subfamily 1 group I member 3 (Homo sapiens), sequence (Q14994 whole entry, looked up, the tested form may be a part): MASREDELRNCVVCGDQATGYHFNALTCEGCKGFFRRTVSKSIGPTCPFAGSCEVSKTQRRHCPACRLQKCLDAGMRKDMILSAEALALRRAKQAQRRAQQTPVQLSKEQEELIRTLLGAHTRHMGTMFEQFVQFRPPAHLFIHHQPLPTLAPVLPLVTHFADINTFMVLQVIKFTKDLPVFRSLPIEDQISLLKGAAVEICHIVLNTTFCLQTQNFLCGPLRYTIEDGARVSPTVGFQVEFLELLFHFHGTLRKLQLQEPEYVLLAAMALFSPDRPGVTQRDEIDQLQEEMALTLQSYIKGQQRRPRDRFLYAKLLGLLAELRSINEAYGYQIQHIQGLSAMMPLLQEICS
Summary of the method: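 Readout is reporter mRNA induction, quantified by fluorescent primer extension and capillary electrophoresis after RT-PCR. Cells were HepG2 transiently carrying chimeric NR-Gal4 constructs with GAL4-UAS reporters, treated for 24 h; activity scored upward from DMSO.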

[6] = target: Estrogen receptor (Homo sapiens) (UniProt P03372); experiment: ATG_ERa_TRANS: Attagene TRANS-FACTORIAL HepG2 Assay for human Estrogen Receptor alpha (ERa) (AID 2282970); settings: HepG2 Attagene TRANS ERa GAL4 reporter, mRNA
Estrogen receptor (Homo sapiens), sequence (P03372 whole entry, looked up, the tested form may be a part): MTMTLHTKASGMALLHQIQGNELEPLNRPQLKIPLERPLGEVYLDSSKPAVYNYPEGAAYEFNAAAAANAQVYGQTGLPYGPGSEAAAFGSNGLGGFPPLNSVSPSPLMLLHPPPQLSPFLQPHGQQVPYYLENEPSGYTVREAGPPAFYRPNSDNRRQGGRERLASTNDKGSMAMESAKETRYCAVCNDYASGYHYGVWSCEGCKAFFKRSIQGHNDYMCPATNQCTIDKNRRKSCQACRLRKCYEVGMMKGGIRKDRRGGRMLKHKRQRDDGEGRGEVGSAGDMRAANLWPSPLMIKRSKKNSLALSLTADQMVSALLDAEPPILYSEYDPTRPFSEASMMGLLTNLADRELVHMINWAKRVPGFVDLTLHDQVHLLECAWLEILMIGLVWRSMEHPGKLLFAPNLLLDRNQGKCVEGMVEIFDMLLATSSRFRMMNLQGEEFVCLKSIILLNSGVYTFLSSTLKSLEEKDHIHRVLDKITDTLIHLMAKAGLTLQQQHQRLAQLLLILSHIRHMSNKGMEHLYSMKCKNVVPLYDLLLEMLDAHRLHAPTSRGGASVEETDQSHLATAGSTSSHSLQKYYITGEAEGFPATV
Summary of the method: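 Transactivation via ERa-Gal4 chimera in HepG2; 24 hour incubation; reporter mRNA detected by fluorescence RT-PCR and capillary electrophoresis.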

[7] = target: X-box-binding protein 1 (Homo sapiens) (UniProt P17861); experiment: ATG_Xbp1_CIS: Attagene CIS-FACTORIAL HepG2 Assay for human X-box Binding Protein 1 (XBP1) (AID 2282972; active = hit-call score of the fitted dose curve at least 0.9, where 1 is the maximum; inactive = score below 0.9); settings: HepG2 XBP1 cis-element reporter, Attagene multiplex; actives raise or lower the signal
X-box-binding protein 1 (Homo sapiens), sequence (P17861 whole entry, looked up, the tested form may be a part): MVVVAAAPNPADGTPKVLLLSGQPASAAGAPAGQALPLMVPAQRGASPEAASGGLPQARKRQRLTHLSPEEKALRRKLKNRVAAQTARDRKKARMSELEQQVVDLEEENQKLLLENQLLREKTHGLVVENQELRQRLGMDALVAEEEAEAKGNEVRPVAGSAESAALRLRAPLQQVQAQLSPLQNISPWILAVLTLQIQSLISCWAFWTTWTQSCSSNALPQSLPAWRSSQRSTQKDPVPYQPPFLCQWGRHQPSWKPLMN
Summary of the method: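 Fluorescence-labelled cDNA fragments from reporter transcripts, separated by capillary electrophoresis, give the signal. Source: HepG2 cells transfected with promoter-driven reporter units, harvested 24 h post-dose. DMSO served as reference for bidirectional curve fitting.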

[8] = ATG_M_19_TRANS: Attagene TRANS-FACTORIAL HepG2 Assay for M19 Transcription Factor (Internal Marker) (AID 2282974); settings: HepG2 Attagene TRANS-FACTORIAL M19 internal marker reporter
Summary of the method: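 Using RT-PCR and capillary electrophoresis, reporter mRNA from transiently transfected human HepG2 cells was quantified following 24 h exposure; activity was fitted in the positive direction against DMSO.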

[9] = target: Bile acid receptor (Homo sapiens) (UniProt Q96RI1); experiment: ATG_FXR_TRANS: Attagene TRANS-FACTORIAL HepG2 Assay for Farnesoid X Receptor (FXR) (AID 2282979); settings: HepG2 Attagene TRANS FXR-GAL4 reporter transcription;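 also: hits raise reporter mRNA above DMSO so AC50 marks FXR activation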
Bile acid receptor (Homo sapiens), sequence (Q96RI1 whole entry, looked up, the tested form may be a part): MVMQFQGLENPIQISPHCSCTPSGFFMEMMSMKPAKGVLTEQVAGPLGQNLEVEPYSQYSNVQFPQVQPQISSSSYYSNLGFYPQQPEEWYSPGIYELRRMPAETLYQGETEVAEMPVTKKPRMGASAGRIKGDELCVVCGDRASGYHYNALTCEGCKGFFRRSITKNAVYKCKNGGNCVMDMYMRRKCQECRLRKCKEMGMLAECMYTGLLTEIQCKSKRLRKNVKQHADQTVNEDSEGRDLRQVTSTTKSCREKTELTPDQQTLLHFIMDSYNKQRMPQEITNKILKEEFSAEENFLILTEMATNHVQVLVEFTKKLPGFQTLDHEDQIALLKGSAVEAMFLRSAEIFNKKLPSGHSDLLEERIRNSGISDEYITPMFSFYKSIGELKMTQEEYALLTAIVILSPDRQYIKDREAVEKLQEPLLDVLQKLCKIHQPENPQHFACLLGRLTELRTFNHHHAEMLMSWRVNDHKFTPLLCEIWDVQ
Summary of the method: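 Chimeric FXR-GAL4 activity in transiently transfected human HepG2 liver cells is scored as induction of reporter mRNA after 24 h of dosing. Detection uses RT-PCR with fluorescent labelling and capillary electrophoresis, with DMSO serving as baseline.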

[10] = target: Oxysterols receptor LXR-beta (Homo sapiens) (UniProt P55055); experiment: ATG_LXRb_TRANS: Attagene TRANS-FACTORIAL HepG2 Assay for human Liver X Receptor beta (LXRb) (AID 2282981); settings: HepG2 Attagene TRANS GAL4-LXRb reporter, mRNA
Oxysterols receptor LXR-beta (Homo sapiens), sequence (P55055 whole entry, looked up, the tested form may be a part): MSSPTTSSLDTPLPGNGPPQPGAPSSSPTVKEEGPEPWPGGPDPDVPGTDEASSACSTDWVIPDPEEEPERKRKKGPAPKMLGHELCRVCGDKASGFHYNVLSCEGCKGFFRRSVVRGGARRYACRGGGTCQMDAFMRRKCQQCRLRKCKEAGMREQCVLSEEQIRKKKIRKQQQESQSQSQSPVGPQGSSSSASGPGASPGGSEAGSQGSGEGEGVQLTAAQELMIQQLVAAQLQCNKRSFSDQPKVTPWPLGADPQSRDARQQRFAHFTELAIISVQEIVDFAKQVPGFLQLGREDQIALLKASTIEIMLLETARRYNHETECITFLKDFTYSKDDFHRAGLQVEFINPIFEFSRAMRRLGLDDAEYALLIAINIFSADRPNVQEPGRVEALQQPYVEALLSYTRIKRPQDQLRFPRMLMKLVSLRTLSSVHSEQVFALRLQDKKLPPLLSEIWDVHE
Summary of the method: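 Transient transfection HepG2 (multiplexed RTUs, GAL4-UAS); NR-Gal4 chimera; 24 h exposure; RNA → RT-PCR → 6-FAM primer extension → HpaI → CE; increase vs DMSO.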

[11] = ATG_Hpa5_TRANS: Attagene TRANS-FACTORIAL HepG2 Assay for human GAL4-Hpa5 Hepatocyte Transcription Factor Basal Promoter (AID 2282975); settings: HepG2 Attagene GAL4-Hpa5 transcription reporter;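 also: hits are increases in reporter mRNA over DMSO baseline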
Summary of the method: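 Basal-promoter GAL4 background control within the HepG2 trans-factorial panel of transiently transfected reporter units. Reporter mRNA is measured 24 h after dosing by RT-PCR and capillary electrophoresis, fitted for gain of signal versus DMSO.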

[12] = target: Estrogen-related receptor gamma (Homo sapiens) (UniProt P62508); experiment: ATG_ERRg_TRANS: Attagene TRANS-FACTORIAL HepG2 Assay for human Estrogen-Related Receptor gamma (ERRg) (AID 2282977); settings: HepG2 Attagene TRANS reporter, ERRg transactivation;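 also: hits increase reporter signal over DMSO so potencies reflect activators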
Estrogen-related receptor gamma (Homo sapiens), sequence (P62508 whole entry, looked up, the tested form may be a part): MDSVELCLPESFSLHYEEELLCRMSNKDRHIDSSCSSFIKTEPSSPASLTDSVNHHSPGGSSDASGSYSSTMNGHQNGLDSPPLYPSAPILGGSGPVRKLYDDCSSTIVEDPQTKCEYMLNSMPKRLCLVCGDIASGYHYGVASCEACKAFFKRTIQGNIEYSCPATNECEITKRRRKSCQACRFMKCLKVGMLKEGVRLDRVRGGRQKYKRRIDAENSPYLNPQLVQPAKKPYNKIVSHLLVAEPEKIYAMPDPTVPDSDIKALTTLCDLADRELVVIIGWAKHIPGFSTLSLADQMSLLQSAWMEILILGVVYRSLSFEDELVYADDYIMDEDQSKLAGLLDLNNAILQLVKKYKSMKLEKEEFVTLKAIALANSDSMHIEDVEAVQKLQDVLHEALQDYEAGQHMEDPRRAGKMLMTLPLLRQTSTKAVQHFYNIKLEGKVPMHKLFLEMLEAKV
Summary of the method: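 HepG2 cells transiently transfected with multiplexed GAL4-UAS reporter units driven by chimeric NR-Gal4 proteins; 24 h exposure. Reporter mRNA quantified by RT-PCR, fluorescent labelling, HpaI digestion and capillary electrophoresis; gain of signal vs DMSO.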

[13] = target: Hepatocyte nuclear factor 4-alpha (Homo sapiens) (UniProt P41235); experiment: ATG_HNF4a_TRANS: Attagene TRANS-FACTORIAL HepG2 Assay for human Hepatocyte Nuclear Factor 4 alpha (HNF4a) (AID 2282982); settings: HepG2 HNF4a transactivation reporter, mRNA readout
Hepatocyte nuclear factor 4-alpha (Homo sapiens), sequence (P41235 whole entry, looked up, the tested form may be a part): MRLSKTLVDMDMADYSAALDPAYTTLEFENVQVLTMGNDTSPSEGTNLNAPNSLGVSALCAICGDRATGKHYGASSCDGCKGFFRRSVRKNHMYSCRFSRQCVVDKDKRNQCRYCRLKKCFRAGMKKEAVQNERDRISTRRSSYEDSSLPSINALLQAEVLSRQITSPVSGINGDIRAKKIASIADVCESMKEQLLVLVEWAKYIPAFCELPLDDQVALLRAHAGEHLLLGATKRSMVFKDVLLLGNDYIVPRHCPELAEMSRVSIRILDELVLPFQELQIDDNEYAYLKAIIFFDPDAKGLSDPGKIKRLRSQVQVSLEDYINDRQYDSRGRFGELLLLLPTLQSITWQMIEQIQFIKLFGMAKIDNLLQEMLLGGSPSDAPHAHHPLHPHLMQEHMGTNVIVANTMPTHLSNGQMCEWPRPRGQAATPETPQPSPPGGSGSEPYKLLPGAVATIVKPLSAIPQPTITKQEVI
Summary of the method: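 Readout is fluorescent reporter-transcript fragments resolved by capillary electrophoresis after RT-PCR from HepG2 cells dosed for 24 h. Cells carried transfected GAL4-UAS reporter constructs measuring exogenous NR-GAL4 chimera activity; DMSO served as baseline.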

[14] = ATG_M_06_TRANS: Attagene TRANS-FACTORIAL HepG2 Assay for M06 Transcription Factor (Internal Marker) (AID 2282983); settings: HepG2 Attagene TRANS M06 internal marker reporter
Summary of the method: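 Measured by capillary electrophoresis of fluorescently labelled RT-PCR products, this endpoint reflects reporter mRNA in HepG2 cells harbouring exogenous NR-GAL4 reporter constructs after 24 h exposure, with DMSO as baseline.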

[15] = ATG_M_32_TRANS: Attagene TRANS-FACTORIAL HepG2 Assay for M32 Transcription Factor (Internal Marker) (AID 2282984); settings: HepG2 Attagene TRANS M32 internal marker reporter
Summary of the method: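 Measures reporter mRNA induction in human HepG2 liver cells after 24 h chemical treatment. Transcripts from transiently transfected GAL4-UAS reporter units are amplified, fluorescently labelled and sized by capillary electrophoresis; gain of signal relative to DMSO.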

[16] = target: Glucocorticoid receptor (Homo sapiens) (UniProt P04150); experiment: ATG_GR_TRANS: Attagene TRANS-FACTORIAL HepG2 Assay for human Glucocorticoid Receptor (GR) (AID 2282978); settings: HepG2 Attagene TRANS GR reporter, mRNA transcription;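 also: activators score as hits since higher reporter transcript over DMSO is fitted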
Glucocorticoid receptor (Homo sapiens), sequence (P04150 whole entry, looked up, the tested form may be a part): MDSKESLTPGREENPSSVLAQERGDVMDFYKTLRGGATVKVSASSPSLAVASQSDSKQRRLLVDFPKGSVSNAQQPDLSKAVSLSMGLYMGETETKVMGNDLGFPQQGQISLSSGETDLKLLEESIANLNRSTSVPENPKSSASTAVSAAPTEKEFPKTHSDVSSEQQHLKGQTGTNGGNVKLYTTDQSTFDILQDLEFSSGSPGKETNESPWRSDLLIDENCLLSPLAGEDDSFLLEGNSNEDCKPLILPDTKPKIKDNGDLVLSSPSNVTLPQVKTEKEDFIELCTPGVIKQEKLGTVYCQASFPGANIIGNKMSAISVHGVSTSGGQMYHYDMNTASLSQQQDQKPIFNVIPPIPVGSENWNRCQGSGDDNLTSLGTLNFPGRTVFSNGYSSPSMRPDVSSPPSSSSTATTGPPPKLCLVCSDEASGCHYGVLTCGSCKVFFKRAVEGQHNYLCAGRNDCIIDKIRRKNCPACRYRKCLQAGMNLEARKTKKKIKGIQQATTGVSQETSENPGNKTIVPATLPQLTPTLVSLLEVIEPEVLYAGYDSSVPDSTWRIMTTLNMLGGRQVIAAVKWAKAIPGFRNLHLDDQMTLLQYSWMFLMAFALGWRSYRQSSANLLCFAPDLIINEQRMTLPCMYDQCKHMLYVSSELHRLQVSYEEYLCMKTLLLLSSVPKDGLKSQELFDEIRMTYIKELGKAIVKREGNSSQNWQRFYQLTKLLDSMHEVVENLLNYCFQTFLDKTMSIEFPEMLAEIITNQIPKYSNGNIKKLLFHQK
Summary of the method: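 Exogenous NR-GAL4 fusion activity was assessed through induced GAL4-UAS reporter transcripts in transfected human HepG2 cells, quantified after 24 h by RT-PCR and fluorescent capillary electrophoresis with DMSO as baseline.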

[17] = ATG_GAL4_TRANS: Attagene TRANS-FACTORIAL HepG2 Assay for GAL4 (Internal Marker) (AID 2282976); settings: HepG2 Attagene TRANS GAL4 internal marker reporter
Summary of the method: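 Fluorescence from capillary electrophoresis of labelled RT-PCR products quantifies reporter mRNA induction after 24 h dosing of HepG2 cells carrying transfected GAL4-UAS reporter transcription units. Vehicle DMSO serves as baseline.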

[18] = target: Steroid hormone receptor ERR1 (Homo sapiens) (UniProt P11474); experiment: ATG_ERRa_TRANS: Attagene TRANS-FACTORIAL HepG2 Assay for human Estrogen-Related Receptor alpha (ERRa) (AID 2282971); settings: HepG2 Attagene TRANS reporter, ERRa transactivation
Steroid hormone receptor ERR1 (Homo sapiens), sequence (P11474 whole entry, looked up, the tested form may be a part): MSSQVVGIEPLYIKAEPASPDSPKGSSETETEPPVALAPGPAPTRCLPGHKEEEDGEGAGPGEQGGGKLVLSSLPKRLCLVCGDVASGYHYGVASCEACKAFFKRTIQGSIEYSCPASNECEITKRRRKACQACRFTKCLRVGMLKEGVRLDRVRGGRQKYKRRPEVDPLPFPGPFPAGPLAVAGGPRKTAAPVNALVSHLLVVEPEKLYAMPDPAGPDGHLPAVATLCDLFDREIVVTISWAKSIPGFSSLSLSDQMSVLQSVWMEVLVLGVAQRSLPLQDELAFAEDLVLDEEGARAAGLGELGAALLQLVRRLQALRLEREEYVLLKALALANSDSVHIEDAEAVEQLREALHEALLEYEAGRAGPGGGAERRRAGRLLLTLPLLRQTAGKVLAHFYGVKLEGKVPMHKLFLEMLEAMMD
Summary of the method: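 HepG2 cells were transiently transfected with multiple GAL4-UAS reporter units, then dosed with compound for 24 h. Total RNA was reverse-transcribed, reporter cDNA PCR-amplified and fluorescently labelled, and fragments resolved by capillary electrophoresis; induction was compared with DMSO.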

Measured: AC50

CNC(=O)Oc1cccc2ccccc12
active: [6] 50 µM
inactive: [1] | [2] | [3] | [4] | [5] | [7] | [8] | [9] | [10]

CN=C=S
active: [4] 50 µM
not listed: [5] | [8] | [16] | [17] | [18]
inactive: all other assays above

Cc1nc(N(C)C)nc(OC(=O)N(C)C)c1C
inactive: [1] | [2] | [3] | [4] | [6] | [7] | [8] | [11] | [16] | [9]

CSC(=O)c1c(C(F)F)nc(C(F)(F)F)c(C(=O)SC)c1CC(C)C
active: [4] 0.789 µM | [6] 8.26 µM
not listed: [9] | [10] | [12] | [18]
inactive: all other assays above

COCC(=O)N(c1c(C)cccc1C)C(C)C(=O)OC (stereo not given)
not listed: [2] | [13] | [14] | [16] | [17]
inactive: all other assays above
